Drawing on ChEMBL document CHEMBL1961873, “Compounds: GSK PKIS; Assays: Nanosyn kinase panel” (2012), this text covers inhibition for three molecules.

Assay [1] addresses T1, Serine/threonine-protein kinase D2 (Homo sapiens) (UniProt Q9BZL6).
T1 sequence (whole entry): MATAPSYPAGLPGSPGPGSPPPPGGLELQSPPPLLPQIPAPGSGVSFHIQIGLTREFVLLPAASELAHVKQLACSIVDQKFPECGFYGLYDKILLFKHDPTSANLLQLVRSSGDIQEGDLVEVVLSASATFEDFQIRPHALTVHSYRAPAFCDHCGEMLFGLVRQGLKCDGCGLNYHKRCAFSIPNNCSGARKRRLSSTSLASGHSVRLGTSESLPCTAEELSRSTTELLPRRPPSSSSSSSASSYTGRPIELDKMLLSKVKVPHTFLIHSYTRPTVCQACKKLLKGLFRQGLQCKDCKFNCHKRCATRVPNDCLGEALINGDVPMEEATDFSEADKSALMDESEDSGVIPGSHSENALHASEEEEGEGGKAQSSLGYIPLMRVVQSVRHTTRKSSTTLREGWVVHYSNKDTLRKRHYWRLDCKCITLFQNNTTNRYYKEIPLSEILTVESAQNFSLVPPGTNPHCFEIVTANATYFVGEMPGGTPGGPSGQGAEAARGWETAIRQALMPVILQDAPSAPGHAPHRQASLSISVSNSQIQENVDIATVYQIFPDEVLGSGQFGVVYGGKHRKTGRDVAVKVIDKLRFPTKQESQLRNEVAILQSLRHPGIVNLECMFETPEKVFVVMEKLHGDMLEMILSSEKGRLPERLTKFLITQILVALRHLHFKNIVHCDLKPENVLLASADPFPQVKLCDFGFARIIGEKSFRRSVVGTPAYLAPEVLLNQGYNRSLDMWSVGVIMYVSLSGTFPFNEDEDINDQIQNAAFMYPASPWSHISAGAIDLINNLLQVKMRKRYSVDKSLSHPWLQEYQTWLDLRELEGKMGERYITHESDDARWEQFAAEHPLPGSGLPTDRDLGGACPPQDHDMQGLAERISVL
The note with it: at 1 µM.

Assay [2] addresses T2, Serine/threonine-protein kinase D3 (Homo sapiens) (UniProt O94806).
T2 sequence (whole entry): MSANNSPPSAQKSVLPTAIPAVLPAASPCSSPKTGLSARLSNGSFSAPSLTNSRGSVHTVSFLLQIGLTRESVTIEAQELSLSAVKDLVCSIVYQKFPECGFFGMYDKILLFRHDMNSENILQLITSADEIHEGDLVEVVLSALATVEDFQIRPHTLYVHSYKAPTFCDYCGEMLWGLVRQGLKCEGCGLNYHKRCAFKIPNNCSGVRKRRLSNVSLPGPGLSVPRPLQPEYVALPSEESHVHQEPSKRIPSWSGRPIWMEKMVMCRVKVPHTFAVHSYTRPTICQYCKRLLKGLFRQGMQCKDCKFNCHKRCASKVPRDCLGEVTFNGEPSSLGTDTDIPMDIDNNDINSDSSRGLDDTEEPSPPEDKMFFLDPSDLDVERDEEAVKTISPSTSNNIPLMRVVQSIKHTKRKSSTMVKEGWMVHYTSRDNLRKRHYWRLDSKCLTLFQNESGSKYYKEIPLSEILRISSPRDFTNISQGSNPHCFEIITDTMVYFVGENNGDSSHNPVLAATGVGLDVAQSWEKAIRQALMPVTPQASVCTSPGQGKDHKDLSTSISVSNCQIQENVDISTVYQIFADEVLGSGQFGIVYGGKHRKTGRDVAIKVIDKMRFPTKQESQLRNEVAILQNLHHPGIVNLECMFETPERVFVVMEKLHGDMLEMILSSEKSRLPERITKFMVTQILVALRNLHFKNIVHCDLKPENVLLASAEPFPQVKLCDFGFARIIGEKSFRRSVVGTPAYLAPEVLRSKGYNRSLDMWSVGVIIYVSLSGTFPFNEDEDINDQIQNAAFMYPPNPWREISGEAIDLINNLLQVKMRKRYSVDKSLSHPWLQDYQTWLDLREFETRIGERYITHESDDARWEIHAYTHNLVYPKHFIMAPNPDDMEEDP
The note with it: at 0.1 µM.

The target of assay [3] is T2, Serine/threonine-protein kinase D3 (Homo sapiens). The note with it: at 1 µM.
Assay [4] deals with T3, cGMP-dependent protein kinase 1 (Homo sapiens) (UniProt Q13976).
T3 sequence (whole entry): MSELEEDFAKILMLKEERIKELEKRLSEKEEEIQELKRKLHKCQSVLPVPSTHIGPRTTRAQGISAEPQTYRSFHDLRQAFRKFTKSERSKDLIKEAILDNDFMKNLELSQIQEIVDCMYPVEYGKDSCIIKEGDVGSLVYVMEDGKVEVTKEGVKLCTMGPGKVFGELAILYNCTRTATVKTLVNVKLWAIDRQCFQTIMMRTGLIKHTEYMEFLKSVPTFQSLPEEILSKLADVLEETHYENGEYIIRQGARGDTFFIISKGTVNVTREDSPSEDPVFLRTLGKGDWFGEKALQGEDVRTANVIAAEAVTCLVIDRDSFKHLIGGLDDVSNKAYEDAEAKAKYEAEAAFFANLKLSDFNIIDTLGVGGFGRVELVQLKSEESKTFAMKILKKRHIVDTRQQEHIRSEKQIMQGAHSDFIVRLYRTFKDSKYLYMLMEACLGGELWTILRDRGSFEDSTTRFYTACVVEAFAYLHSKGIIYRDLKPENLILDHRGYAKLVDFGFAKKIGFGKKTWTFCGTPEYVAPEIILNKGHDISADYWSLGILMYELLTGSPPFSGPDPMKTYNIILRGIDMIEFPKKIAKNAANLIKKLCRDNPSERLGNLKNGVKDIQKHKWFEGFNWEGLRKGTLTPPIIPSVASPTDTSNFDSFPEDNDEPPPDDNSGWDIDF
The note with it: at 0.1 µM.

For assay [5], the target named is T3, cGMP-dependent protein kinase 1 (Homo sapiens). The note with it: at 1 µM.
The target in assay [6] is T4, cGMP-dependent protein kinase 2 (Homo sapiens) (UniProt Q13237).
T4 sequence (whole entry): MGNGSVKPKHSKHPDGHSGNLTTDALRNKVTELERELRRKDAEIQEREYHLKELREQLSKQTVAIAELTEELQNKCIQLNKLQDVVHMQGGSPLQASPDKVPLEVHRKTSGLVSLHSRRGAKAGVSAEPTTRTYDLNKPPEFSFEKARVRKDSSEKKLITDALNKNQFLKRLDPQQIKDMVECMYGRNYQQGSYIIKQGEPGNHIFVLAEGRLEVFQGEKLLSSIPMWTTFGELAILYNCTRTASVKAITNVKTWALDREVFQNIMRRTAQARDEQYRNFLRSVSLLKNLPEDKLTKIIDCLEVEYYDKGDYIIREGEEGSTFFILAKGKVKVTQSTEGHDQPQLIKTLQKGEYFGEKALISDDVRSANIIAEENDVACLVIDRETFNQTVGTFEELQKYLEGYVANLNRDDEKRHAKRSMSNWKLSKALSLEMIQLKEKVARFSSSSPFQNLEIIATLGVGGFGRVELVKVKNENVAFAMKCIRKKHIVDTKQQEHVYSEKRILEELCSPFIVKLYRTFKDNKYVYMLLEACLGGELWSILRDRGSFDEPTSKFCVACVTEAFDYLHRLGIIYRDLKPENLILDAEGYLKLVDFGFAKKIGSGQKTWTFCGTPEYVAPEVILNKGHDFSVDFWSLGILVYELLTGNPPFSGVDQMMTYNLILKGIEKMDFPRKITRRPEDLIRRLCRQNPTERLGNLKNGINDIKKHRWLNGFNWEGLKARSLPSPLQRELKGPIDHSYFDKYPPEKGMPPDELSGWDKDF
The note with it: at 0.1 µM.

Assay [7] deals with T4, cGMP-dependent protein kinase 2 (Homo sapiens). The note with it: at 1 µM.
Assay [8] concerns the target T5, cAMP-dependent protein kinase catalytic subunit PRKX (Homo sapiens) (UniProt P51817).
T5 sequence (whole entry): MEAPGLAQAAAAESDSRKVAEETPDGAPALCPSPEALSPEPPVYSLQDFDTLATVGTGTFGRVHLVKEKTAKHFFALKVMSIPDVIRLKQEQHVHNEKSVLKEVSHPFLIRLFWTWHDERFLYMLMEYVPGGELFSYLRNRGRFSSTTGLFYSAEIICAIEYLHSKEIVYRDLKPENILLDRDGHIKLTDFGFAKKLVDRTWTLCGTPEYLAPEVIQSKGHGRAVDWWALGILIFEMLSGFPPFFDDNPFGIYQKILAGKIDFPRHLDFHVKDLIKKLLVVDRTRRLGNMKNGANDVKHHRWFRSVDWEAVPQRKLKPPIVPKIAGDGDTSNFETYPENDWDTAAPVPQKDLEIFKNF
The note with it: at 0.1 µM.

For assay [9], the target named is T5, cAMP-dependent protein kinase catalytic subunit PRKX (Homo sapiens). The note with it: at 1 µM.
The target of assay [10] is Rho-associated protein kinase 1 (Homo sapiens) (UniProt Q13464). The note with it: at 0.1 µM.
Assay [11] has the same target. The note with it: at 1 µM.
In assay [12] the target is Rho-associated protein kinase 2 (Homo sapiens) (UniProt O75116). The note with it: at 0.1 µM.
Assay [13] has the same target. The note with it: at 1 µM.
Assay [14] concerns the target Ribosomal protein S6 kinase alpha-1 (Homo sapiens) (UniProt Q15418). The note with it: at 0.1 µM.
For assay [15] the target is unchanged. The note with it: at 1 µM.
Assay [16] has as its target Ribosomal protein S6 kinase alpha-3 (Homo sapiens) (UniProt P51812). The note with it: at 0.1 µM.
The target is the same in assay [17]. The note with it: at 1 µM.
Assay [18] deals with Ribosomal protein S6 kinase alpha-2 (Homo sapiens) (UniProt Q15349). The note with it: at 0.1 µM.
Assay [19] shares this target. The note with it: at 1 µM.
Assay [20] has as its target Ribosomal protein S6 kinase alpha-6 (Homo sapiens) (UniProt Q9UK32). The note with it: at 0.1 µM.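 Also: reported value is the mean inhibition of RSK4, from the GSK PKIS kinase inhibitor screen.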

Each structure is given as a SMILES string.

Sequence of Ribosomal protein S6 kinase alpha-3 (Homo sapiens) (P51812 whole entry): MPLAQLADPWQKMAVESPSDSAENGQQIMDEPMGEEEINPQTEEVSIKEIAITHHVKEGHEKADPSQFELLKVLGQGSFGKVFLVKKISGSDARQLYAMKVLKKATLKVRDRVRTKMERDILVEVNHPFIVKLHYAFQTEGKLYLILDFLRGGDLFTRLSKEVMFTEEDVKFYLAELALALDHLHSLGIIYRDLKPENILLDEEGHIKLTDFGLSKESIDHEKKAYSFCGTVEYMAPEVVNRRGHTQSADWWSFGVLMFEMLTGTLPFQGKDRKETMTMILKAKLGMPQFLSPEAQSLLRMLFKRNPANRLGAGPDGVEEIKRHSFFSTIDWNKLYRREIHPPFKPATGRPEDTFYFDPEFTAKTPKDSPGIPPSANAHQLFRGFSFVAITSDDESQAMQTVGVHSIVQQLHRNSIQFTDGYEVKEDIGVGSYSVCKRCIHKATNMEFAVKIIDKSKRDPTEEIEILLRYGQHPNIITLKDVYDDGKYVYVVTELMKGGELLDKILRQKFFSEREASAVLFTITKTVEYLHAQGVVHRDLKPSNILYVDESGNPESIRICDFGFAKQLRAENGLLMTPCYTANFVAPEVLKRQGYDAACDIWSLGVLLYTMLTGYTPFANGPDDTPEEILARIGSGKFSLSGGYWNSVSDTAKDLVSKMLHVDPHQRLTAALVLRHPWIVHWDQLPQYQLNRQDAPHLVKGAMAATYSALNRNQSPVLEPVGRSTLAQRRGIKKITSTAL
Sequence of Ribosomal protein S6 kinase alpha-1 (Homo sapiens) (Q15418 whole entry): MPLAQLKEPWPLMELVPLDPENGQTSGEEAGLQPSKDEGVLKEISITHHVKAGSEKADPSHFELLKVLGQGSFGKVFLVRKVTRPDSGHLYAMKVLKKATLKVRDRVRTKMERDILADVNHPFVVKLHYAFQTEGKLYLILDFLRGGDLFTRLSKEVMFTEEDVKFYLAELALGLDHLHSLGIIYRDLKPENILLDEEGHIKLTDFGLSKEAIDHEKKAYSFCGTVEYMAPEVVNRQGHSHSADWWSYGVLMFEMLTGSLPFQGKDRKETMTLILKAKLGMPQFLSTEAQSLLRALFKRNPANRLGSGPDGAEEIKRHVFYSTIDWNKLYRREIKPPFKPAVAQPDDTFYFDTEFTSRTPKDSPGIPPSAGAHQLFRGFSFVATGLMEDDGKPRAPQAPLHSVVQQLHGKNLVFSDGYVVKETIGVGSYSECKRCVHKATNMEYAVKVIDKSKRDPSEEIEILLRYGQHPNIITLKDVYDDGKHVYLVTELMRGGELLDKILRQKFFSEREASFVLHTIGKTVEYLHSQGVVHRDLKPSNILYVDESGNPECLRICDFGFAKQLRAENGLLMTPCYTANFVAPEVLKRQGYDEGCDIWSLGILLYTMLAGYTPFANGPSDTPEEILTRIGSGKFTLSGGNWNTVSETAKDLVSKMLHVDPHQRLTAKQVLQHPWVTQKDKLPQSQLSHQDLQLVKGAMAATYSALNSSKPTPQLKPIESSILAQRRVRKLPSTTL
Sequence of Rho-associated protein kinase 1 (Homo sapiens) (Q13464 2-1354 limits assumed): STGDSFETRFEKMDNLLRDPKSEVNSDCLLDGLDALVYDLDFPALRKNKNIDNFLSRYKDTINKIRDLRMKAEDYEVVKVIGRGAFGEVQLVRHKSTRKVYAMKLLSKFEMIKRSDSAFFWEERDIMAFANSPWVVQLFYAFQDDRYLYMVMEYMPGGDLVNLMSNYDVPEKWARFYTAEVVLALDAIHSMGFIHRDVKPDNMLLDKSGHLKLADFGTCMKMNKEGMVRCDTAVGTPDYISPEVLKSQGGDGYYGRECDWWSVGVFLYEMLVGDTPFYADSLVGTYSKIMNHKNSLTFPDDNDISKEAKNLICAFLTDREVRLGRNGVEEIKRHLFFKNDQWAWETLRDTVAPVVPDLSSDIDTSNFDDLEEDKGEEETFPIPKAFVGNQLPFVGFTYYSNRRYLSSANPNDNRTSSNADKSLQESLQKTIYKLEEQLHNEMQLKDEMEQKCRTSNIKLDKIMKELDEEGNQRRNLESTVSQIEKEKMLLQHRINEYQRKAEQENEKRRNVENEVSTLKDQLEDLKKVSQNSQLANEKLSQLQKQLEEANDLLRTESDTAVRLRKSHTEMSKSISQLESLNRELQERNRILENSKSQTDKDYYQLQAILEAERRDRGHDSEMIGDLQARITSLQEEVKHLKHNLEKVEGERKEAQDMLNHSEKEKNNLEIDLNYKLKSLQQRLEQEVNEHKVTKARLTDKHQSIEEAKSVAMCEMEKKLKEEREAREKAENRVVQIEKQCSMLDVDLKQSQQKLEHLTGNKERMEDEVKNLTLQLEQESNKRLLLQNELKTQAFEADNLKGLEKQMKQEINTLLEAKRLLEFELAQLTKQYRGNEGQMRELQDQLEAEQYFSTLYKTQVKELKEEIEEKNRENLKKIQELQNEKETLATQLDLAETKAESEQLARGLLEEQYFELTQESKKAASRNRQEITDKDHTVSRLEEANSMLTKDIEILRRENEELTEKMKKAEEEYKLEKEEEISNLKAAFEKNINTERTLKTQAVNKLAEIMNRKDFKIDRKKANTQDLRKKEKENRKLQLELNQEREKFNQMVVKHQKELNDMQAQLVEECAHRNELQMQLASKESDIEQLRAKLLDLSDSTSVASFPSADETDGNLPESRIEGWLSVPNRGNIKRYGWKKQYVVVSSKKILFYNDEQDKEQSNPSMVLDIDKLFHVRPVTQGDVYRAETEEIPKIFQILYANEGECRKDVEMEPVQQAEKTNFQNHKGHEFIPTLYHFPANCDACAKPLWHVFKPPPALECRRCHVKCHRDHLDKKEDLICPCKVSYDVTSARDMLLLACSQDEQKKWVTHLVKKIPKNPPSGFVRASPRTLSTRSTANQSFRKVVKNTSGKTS
Sequence of Ribosomal protein S6 kinase alpha-2 (Homo sapiens) (Q15349 whole entry): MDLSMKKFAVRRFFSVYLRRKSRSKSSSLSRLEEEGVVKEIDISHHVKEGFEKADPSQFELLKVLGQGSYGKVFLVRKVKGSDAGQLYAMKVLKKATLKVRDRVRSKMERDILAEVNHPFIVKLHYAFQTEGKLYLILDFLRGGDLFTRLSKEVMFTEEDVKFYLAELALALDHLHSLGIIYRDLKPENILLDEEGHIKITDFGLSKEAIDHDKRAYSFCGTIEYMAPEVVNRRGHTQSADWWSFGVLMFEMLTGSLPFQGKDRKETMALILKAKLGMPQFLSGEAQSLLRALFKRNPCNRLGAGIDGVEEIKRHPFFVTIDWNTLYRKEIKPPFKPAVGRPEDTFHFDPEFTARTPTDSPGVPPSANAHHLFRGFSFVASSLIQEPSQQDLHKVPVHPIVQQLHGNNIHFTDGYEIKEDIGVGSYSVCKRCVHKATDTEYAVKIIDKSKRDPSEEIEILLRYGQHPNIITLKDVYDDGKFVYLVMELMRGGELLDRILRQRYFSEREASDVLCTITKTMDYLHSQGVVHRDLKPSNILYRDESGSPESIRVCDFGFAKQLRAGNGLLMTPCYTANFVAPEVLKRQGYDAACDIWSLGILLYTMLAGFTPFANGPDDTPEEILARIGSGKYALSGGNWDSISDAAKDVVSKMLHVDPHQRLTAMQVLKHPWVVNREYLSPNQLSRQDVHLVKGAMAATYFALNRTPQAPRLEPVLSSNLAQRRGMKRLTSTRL
Sequence of Ribosomal protein S6 kinase alpha-6 (Homo sapiens) (Q9UK32 whole entry): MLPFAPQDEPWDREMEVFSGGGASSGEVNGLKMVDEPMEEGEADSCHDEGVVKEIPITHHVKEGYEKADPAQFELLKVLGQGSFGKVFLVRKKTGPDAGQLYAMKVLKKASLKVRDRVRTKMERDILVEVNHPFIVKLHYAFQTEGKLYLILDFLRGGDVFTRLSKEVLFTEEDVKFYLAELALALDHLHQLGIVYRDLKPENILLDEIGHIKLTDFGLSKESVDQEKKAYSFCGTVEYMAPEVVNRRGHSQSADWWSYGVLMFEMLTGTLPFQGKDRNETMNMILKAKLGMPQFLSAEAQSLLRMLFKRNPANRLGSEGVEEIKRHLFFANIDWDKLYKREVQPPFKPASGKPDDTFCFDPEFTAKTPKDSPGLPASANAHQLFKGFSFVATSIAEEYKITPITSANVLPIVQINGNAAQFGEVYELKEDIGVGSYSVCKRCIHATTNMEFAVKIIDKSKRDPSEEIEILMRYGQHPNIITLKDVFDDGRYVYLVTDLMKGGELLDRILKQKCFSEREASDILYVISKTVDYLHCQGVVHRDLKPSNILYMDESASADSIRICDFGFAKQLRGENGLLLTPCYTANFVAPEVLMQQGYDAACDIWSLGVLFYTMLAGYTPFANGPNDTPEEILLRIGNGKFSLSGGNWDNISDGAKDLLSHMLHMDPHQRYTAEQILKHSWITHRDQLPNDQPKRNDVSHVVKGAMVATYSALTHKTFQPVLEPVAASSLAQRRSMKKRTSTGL

In general, inhibition refers to the relative decrease from the control value, in per cent. As for `NS(=O)(=O)c1cccc(Nc2cc(-c3ccc(F)cc3)n[nH]2)c1`, the inhibition in assay [1] came out at 3.29%; in assay [2], 2.9%; in assay [3] it was 3.78%; in [4] it was 2.36%; in [5], 5.63%; in assay [6], 4.45%. The inhibition in assay [7] stood at 6.86%; in assay [8], 6.02%; in [9], 9.4%; in assay [10], 1.22%; in assay [11] it was 3.34%; in assay [12] it was 3.4%. Besides, the inhibition in [13] turned out to be 8.75%; in assay [14] it was 3.22%; in assay [15], 7.2%; in assay [16], 2.09%; in assay [17], 5.61%; in assay [18], 2.21%. Moreover, the inhibition in assay [19] came out at 4.15%; in assay [20], 1.89%.

As for `Cc1ccc2c(-c3ccnc(Nc4cccc(C(F)(F)F)c4)n3)c(-c3ccccc3)nn2n1`, the inhibition in assay [1] came to 56.8%; in assay [2], 11.6%; in [3], 51.5%; in assay [4], 3.11%; in assay [5], 5.07%; in assay [6], 3.26%. Besides, the inhibition in assay [7] stood at 4.35%; in assay [8] it was 2.65%; in [9] it was 2.54%; in [10], 3.08%; in [11], 3.58%; in [12] it was 3.31%. In addition, the inhibition in assay [13] was 3.33%; in [14], 0.52%; in [15] it was 2.33%; in assay [16], -0.67%; in assay [17], 0.59%; in [18], 3.58%. The inhibition in assay [19] is 3.98%; in assay [20], 0.82%.

On to `Cc1ccc2c(-c3ccnc(Nc4ccc5c(c4)OCCO5)n3)c(-c3ccc(C(F)(F)F)cc3)nn2n1`, for which the inhibition in assay [1] amounted to 2.37%; in assay [2] it was 1.2%; in [3] it was 2.26%; in assay [4], 3.03%; in assay [5], 3.63%; in [6], 2.95%. Further, the inhibition in assay [7] was determined as 2.42%; in [8], 6.47%; in assay [9] it was 6.18%; in assay [10] it was 0.76%; in assay [11], 1.22%; in [12], 0.44%. For the same molecule, the inhibition in assay [13] is 1.89%; in assay [14] it was 0.91%; in [15] it was 0.79%; in assay [16] it was 1.19%; in assay [17] it was 1.86%; in [18], 1.06%. Besides, the inhibition in assay [19] was 1.53%; in [20] it was -0.18%.
